Measurements published in PubChem BioAssay AID748 (Sanford-Burnham Center for Chemical Genomics, 2007).
About 100 (0.1%) of roughly 96,000 compounds were called active. This excerpt belongs to a sample that is enriched for actives. Measured potencies and affinities stand elsewhere. Values without a mark were called inactive.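 The calls were made as follows: active = displacement above 50% at 20 µM plus a fluorescence interference ratio under 1.5; inactive = the rest.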

Each compound was assayed against Bcl-2-like protein 10 (Homo sapiens) (UniProt Q9HD36) (assay: Bcl-B/TR3 peptide binding disruption – biochemical, fluorescence polarization, FITC-TR3 peptide, selectivity assay for Bfl-1 inhibitor project, primary screen (AID 748;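 also: plate controls were wells without compound for no effect and wells lacking Bcl-B protein for full effect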)). Settings: FP displacement of FITC-TR3 peptide from Bcl-B; at 20 µM; stronger effect = higher value.

| SMILES | displacement |
| --- | --- |
| O=[N+]([O-])c1ccc(Cl)c(-c2ccc(/C=N/c3c(-c4ccco4)nc4ccccn34)o2)c1 | 31.7% |
| COc1ccc(Nc2nc(N3CCCCC3)c3ccccc3n2)cc1 | 6.9% |
| CCOC(=O)c1nc2sc3c(c2c(=O)[nH]1)CCCC3 | -2.6% |
| C=CCn1c(SCc2cc(=O)n3ccsc3n2)nc2scc(C3CC3)c2c1=O | -10.9% |
| Cc1c(N2C(=O)c3ccc4c5c(ccc(c35)C2=O)CC4)c(=O)n(-c2ccccc2)n1C | 112% (active) |
| NC(=O)Cn1c(=O)n(CCCC(=O)NC2CCN(Cc3ccccc3)CC2)c(=O)c2ccccc21 | 4.2% |
| Cc1cccc(Nc2nc(N)nc(CN3CCN(Cc4ccc5c(c4)OCO5)CC3)n2)c1 | -2.8% |
| NC1=NS(=O)(=O)NC1c1cccc(Cl)c1 (centres undefined) | -0.7% |
| Cc1ccc(S(=O)(=O)N2CCCC2)cc1C(=O)O | 27.9% |
| COC(=O)Cc1[nH]n(-c2nc3ccccc3s2)c(=O)c1C(C)=O | -6.8% |
| CCCOP(=O)(OCCC)C(Nc1ccc(C(C)C)cc1)c1ccc([N+](=O)[O-])cc1 (centres undefined) | 13.7% |
| O=C(Oc1ccc(-c2cn3c(n2)SCC3)cc1)c1ccccc1 | -5.6% |
| CCNC(=O)CN1c2cccc3cccc(c23)S1(=O)=O | -6.3% |
| CCCCCCNc1nc(NCc2ccco2)nc(OCC)n1 | -31.5% |
| CCOC(=O)c1sc(/N=C/N(C)C)c(C(=O)OCC)c1C | -16.8% |
| COC(=O)c1ccccc1NC(=O)c1cc2ncc(Br)cn2n1 | 1.3% |
| Cc1ccc(CC(=O)NC(C)CCc2ccccc2)cc1 (centres undefined) | 1% |
| CSc1nnc2n(Cc3ccccc3)c(=O)c3c4c(sc3n12)COC(C(C)C)C4 (centres undefined) | 1.6% |
| Cc1nnc(SCCn2c(N3CCC(C)CC3)nc3c2c(=O)[nH]c(=O)n3C)s1 | -6.3% |
| Cn1c(=O)[nH]c(=O)c2c1nc(Br)n2Cc1ccccc1Cl | -0.4% |
| CCOC(=O)c1cnc(-n2nc(C)cc2C)nc1Nc1ccc(OC)cc1 | 0.6% |
| CCOc1ccccc1N(CC(=O)NC(C)(C)C)C(=O)Cn1nnc(-c2ccc(C)o2)n1 | -3.4% |
| O=C(Nc1ccc(N2CCCCC2)cc1)c1cccnc1Cl | -16.3% |
| CCOC(=O)CNC(=O)c1c2c(nc3ccccc13)CCCC2 | 7.2% |
| CCCc1nnc(NC(=O)CCC(=O)N2CCN(CCOc3ccc(C)cc3)CC2)s1 | 1.6% |

| SMILES | displacement |
| --- | --- |
| COc1cccc(C=Nc2ccccc2C(=O)Nc2nccs2)c1OC | -10.6% |
| CC1(C)C(=O)Nc2ccccc2N1C(=O)COC(=O)C1CCCCC1 | -3.4% |
| C=CCn1c(SCC(=O)Nc2ncc(Cc3cc(Cl)ccc3Cl)s2)nnc1-c1ccncc1 | -3.4% |
| CCOC(=O)c1ccc(NC(=O)CSc2nnc(CNC(=O)c3ccccc3F)o2)cc1 | 0% |
| Cc1ccc(C(=O)CSc2cc(C)nc(SCC(=O)c3ccccc3)n2)cc1 | -6.6% |
| COC(=O)c1oc2ccc(Br)cc2c1NC(=O)c1ccccc1 | -10.4% |
| O=C(c1cccnc1)N1CCc2ccccc21 | -1.9% |
| CCCN=C(C)c1c(-c2ccccc2)[nH]n(-c2nc3ccccc3s2)c1=O | -6.3% |
| CCOc1cc(C(=O)OCC(=O)NCc2ccco2)cc(OCC)c1OCC | 33.3% |
| COc1ccc(C2=Nn3c(nnc3-c3ccco3)SC2)cc1 | 0.6% |
| CCN1CCc2c(sc3c2c(NCc2ccco2)nc2nnnn23)C1 | 114% |
| COc1ccc(Cl)cc1N1C(=O)[C@@H]2C(c3cccc(OC)c3OC)=NO[C@@H]2C1=O | 8.5% |
| O=C(NCCO)c1ccc2nc(-c3ccco3)c(-c3ccco3)nc2c1 | 26.6% |
| Cc1c(Cl)cccc1-n1c(SCC(=O)NCc2ccccc2Cl)nnc1-c1ccncc1 | -10.8% |
| Cc1c(C(=O)OCC2CCCO2)[nH]c2c1C(=O)CC(c1ccc(N(C)C)cc1)C2 (centres undefined) | -1.6% |
| CCn1c(Cn2nnc(-c3ccccc3)n2)nnc1SCC(=O)Nc1ccc(N(C)C)cc1 | 4.2% |
| CCCn1c(C)cc(-c2csc(N)n2)c1C | 10.4% |
| Cc1cc(=S)cc(C)n1CCCn1ccnc1 | -6.1% |
| O=C(N1CCOCC1)N1CCN(c2nc(-c3ccccc3)cs2)CC1 | -0.8% |
| N#CCCN1CCN(CCC#N)CC1 | -1.9% |
| O=C1NC(c2ccco2)Nc2ccccc21 (centres undefined) | -1.7% |
| Clc1ccc(CN2CCCCCCC2)cc1Cl | -0.5% |
| Cc1cc(C)c2c(=O)c3c(oc2c1)C(=O)N(CCO)C3c1cccc(O)c1 (centres undefined) | 3.4% |
| COc1cc(C2N(c3ccccn3)C(=O)C3CCCN32)cc(OC)c1OC (centres undefined) | 6.8% |
